Assay results: PubChem BioAssay (NCI)
This is part of a sample that, as a whole, favours compounds with a hit. Of some 83,000 tested, about 20% had one in any assay.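 Note: values are percent growth. 100 is the growth of untreated cells, values between 100 and 0 indicate rising inhibition; between -100 and 0 indicates cell death.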 A number with no mark means an inactive call. The source made the active and inactive calls. Rule for the calls: active = growth percent below 10; inactive = the rest.

System: HL-60(TB) leukemia
Test: NCI-60 one-dose screen, 48 h (100 = growth as untreated, 0 = no growth, -100 = all killed)
Settings: 10 µM unless noted

Going from `CCOC(=O)CN1/C(=N/c2sc3c(c2C(=O)OCC)CCN(C(=O)OCC)C3)SC(=O)/C1=C\C(=O)OC` to `CCOC(=O)C1(CC(C)C)CCOC1=O` (centres undefined), the growth rises from 79.9% to 96.9%.

Compared with `c1ccc(C2NCCNC2c2ccccc2)cc1` (centres undefined), `Cc1ccc(Nc2cccc3ccccc23)cc1` is lower in growth: 103% for the first, 96.2% for the second.

Compared with `CC12O[C@H](C[C@@H](OC(=O)c3ccccc3)[C@H]1O)n1c3ccccc3c3c4c(c5c6ccccc6n2c5c31)C(=O)NC4=O`, `NC1=NN=C2N(N)C(=O)c3cnn(-c4ccccc4)c3N2c2nc(-c3ccccc3)cc(-c3ccccc3)c21` is higher in growth: 96.9% for the first, 105% for the second.

Going from `S=c1[nH]c2cc(Cl)ccc2s1` to `O=[N+]([O-])c1ccc(C=C2C(Cl)=C(Cl)C(Cl)=C2Cl)cc1`, the growth falls from 97.4% to 34.2%.

First: CC(=O)N(C)c1ccc(Nc2ccc(Nc3ccc(N(C)C(C)=O)cc3)c3c2C(=O)c2ccccc2C3=O)cc1
Second: FC(F)(F)c1cc(NC2=NCCN=C(Nc3cc(C(F)(F)F)cc(C(F)(F)F)c3)SS2)cc(C(F)(F)F)c1
The growth of the first is higher: 77% for the first, 52.9% for the second.

In the case of `Cc1ccc(-c2onc3c(=O)[nH]nc(-c4ccccc4)c23)cc1`, the growth is reported as -8.12% (active).
For `O=C1CCCCC=C1C[N+](=O)[O-]`, the growth was 0.0104% (active).
In the case of `CCN(C(=O)N1CCN(c2cc3c(cc2F)c(=O)c(C(=O)O)cn3C2CC2)CC1)c1nc(-c2ccccc2)cs1`, the growth is reported as -34% (active).
With `CCCNc1nc2ccccc2c2c1S(=O)(=O)c1ccc(Cl)cc1C2=O` the growth was -14.1% (active).
